According to PubChem BioAssay AID2078 (The Scripps Research Institute Molecular Screening Center, 2009):
Active and inactive are the calls of the source. No rule for the calls is given here.

Test: STAT3 blockade with qPCR and toxicity readouts – cell-based, STAT1 panel, cytotoxicity, late-stage follow-up (AID 2078)
Details: STAT3/STAT1 inhibition panel, cell reporter assay, Quantitative PCR; qPCR mRNA fold change, at 10 µM, stronger effect = lower value

c1ccc(CC2CCN(c3ncnc4sccc34)CC2)cc1
fold change: 0.68
outcome: active; probe
